In PubChem BioAssay AID1159580 (chemical genetic matrix, 2015):
Several values for one entry are separate records, joined by “and”; a condition that tells them apart may be missing. Equal entries are not always repeated. In all, about 5,500 compounds went through this assay and about 2,000 (36%) were called active. About 18% were inconclusive and are not listed. The list shows a part of the results. Unmarked numbers belong to inactive results. Rule as the data show it: active = normalized growth mostly below about 0.91 (no sharp cut-off); inconclusive = no clear call, values can overlap the other calls; inactive = mostly above about 0.92.

Assay: chemical genetic growth profiling, strain panel (AID 1159580);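 also: tested at 20 µM; growth read once vehicle control cultures reached saturation at 30 °C; 1 = growth at the plate median or of vehicle wells; lower values mean less growth of the strain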
Conditions: S. cerevisiae deletion strains, growth OD

## COc1ccc(-c2oc3c(CC=C(C)C)c(O[C@@H]4O[C@H](CO)[C@@H](O)[C@H](O)[C@H]4O)cc(O)c3c(=O)c2O[C@@H]2O[C@@H](C)[C@H](O)[C@@H](O)[C@H]2O)cc1
Locus YAL013W, strain DEP1, stronger effect = lower value
  normalized growth: 1.04
Locus YAL021C, strain ccr4, stronger effect = lower value
  normalized growth: 1.05
Locus YAL026C, strain drs2, stronger effect = lower value
  normalized growth: 1.05
Locus YAL030W, strain snc1, stronger effect = lower value
  normalized growth: 1.04
Locus YBL061C, strain skt5, stronger effect = lower value
  normalized growth: 1.03
Locus YBR009C, strain hhf1, stronger effect = lower value
  normalized growth: 1.03
Locus YBR021W, strain FUR4, stronger effect = lower value
  normalized growth: 1.19 [resistant] (active)
Locus YBR023C, strain chs3, stronger effect = lower value
  normalized growth: 1.02
Locus YBR171W, strain sec66, stronger effect = lower value
  normalized growth: 1.06
Locus YBR229C, strain ROT2, stronger effect = lower value
  normalized growth: 1
Locus YBR231C, strain swc5, stronger effect = lower value
  normalized growth: 1.03
Locus YBR279W, strain paf1, stronger effect = lower value
  normalized growth: 1.03
Locus YCL011C, strain gbp2, stronger effect = lower value
  normalized growth: 1.03
Locus YCL016C, strain dcc1, stronger effect = lower value
  normalized growth: 1
Locus YCL029C, strain bik1, stronger effect = lower value
  normalized growth: 0.976
Locus YCL061C, strain MRC1, stronger effect = lower value
  normalized growth: 1.04
Locus YCL069W, strain vba3, stronger effect = lower value
  normalized growth: 1.02
Locus YCR088W, strain abp1, stronger effect = lower value
  normalized growth: 1.04
Locus YDL005C, strain med2, stronger effect = lower value
  normalized growth: 1.03
Locus YDL035C, strain GPR1, stronger effect = lower value
  normalized growth: 1
Locus YDL040C, strain nat1, stronger effect = lower value
  normalized growth: 1.02
Locus YDL074C, strain BRE1, stronger effect = lower value
  normalized growth: 0.988
Locus YDL101C, strain DUN1, stronger effect = lower value
  normalized growth: 0.989
Locus YDL185W, strain tfp1, stronger effect = lower value
  normalized growth: 0.955
Locus YDL192W, strain arf1, stronger effect = lower value
  normalized growth: 0.987
Locus YDR001C, strain nth1, stronger effect = lower value
  normalized growth: 1.04
Locus YDR069C, strain doa4, stronger effect = lower value
  normalized growth: 1.06
Locus YDR101C, strain arx1, stronger effect = lower value
  normalized growth: 0.975
Locus YDR137W, strain rgp1, stronger effect = lower value
  normalized growth: 1.07
Locus YDR150W, strain NUM1, stronger effect = lower value
  normalized growth: 1.01
Locus YDR159W, strain sac3, stronger effect = lower value
  normalized growth: 1.07
Locus YDR162C, strain NBP2, stronger effect = lower value
  normalized growth: 0.989
Locus YDR195W, strain ref2
  normalized growth: 1.05
Locus YDR297W, strain sur2, stronger effect = lower value
  normalized growth: 1.03
Locus YDR318W, strain mcm21, stronger effect = lower value
  normalized growth: 0.986
Locus YDR334W, strain swr1, stronger effect = lower value
  normalized growth: 1.04
Locus YDR335W, strain msn5, stronger effect = lower value
  normalized growth: 1.02
Locus YDR388W, stronger effect = lower value
  normalized growth: 0.99
Locus YDR392W, strain spt3, stronger effect = lower value
  normalized growth: 1
Locus YDR502C, strain sam2, stronger effect = lower value
  normalized growth: 0.989
Locus YEL003W, strain gim4, stronger effect = lower value
  normalized growth: 1.03
Locus YEL037C, strain rad23, stronger effect = lower value
  normalized growth: 1.03
Locus YEL061C, strain CIN8 (second series), stronger effect = lower value
  normalized growth: 1.04
Locus YEL061C, strain CIN8, stronger effect = lower value
  normalized growth: 0.993
Locus YER015W, strain faa2, stronger effect = lower value
  normalized growth: 1.02
Locus YER016W, strain bim1, stronger effect = lower value
  normalized growth: 1.03
Locus YER110C, stronger effect = lower value
  normalized growth: 0.966
Locus YER111C, strain swi4, stronger effect = lower value
  normalized growth: 1.05
Locus YER155C, strain BEM2 (second series), stronger effect = lower value
  normalized growth: 1.05
Locus YER155C, strain BEM2, stronger effect = lower value
  normalized growth: 1
Locus YER167W, strain BCK2, stronger effect = lower value
  normalized growth: 1.01
Locus YFR010W, strain ubp6, stronger effect = lower value
  normalized growth: 1.05
Locus YGL078C, strain dbp3, stronger effect = lower value
  normalized growth: 0.983
Locus YGL086W, strain mad1, stronger effect = lower value
  normalized growth: 0.975
Locus YGL167C, strain pmr1, stronger effect = lower value
  normalized growth: 1.02
Locus YGL173C, strain kem1, stronger effect = lower value
  normalized growth: 1.05
Locus YGL227W, strain vid30, stronger effect = lower value
  normalized growth: 1.04
Locus YGL240W, strain doc1, stronger effect = lower value
  normalized growth: 1.04
Locus YGL248W, strain PDE1, stronger effect = lower value
  normalized growth: 1.01
Locus YGL253W, strain hxk2, stronger effect = lower value
  normalized growth: 0.946
Locus YGR078C, strain PAC10, stronger effect = lower value
  normalized growth: 1
Locus YGR135W, strain pre9, stronger effect = lower value
  normalized growth: 1
Locus YGR252W, strain gcn5, stronger effect = lower value
  normalized growth: 1.06
Locus YHR013C, strain ard1, stronger effect = lower value
  normalized growth: 1.03
Locus YHR027C, strain rpn1, stronger effect = lower value
  normalized growth: 1.03
Locus YHR030C, strain SLT2, stronger effect = lower value
  normalized growth: 0.99 and 1.02
Locus YHR079C, strain IRE1 (second series), stronger effect = lower value
  normalized growth: 0.965
Locus YHR079C, strain IRE1, stronger effect = lower value
  normalized growth: 1.03
Locus YHR094C, strain hxt1, stronger effect = lower value
  normalized growth: 0.988
Locus YHR129C, strain ARP1, stronger effect = lower value
  normalized growth: 0.996
Locus YHR142W, strain chs7, stronger effect = lower value
  normalized growth: 1.01
Locus YHR200W, strain rpn10, stronger effect = lower value
  normalized growth: 0.997
Locus YIL066C, strain RNR3, stronger effect = lower value
  normalized growth: 1.02
Locus YIL073C, strain SPO22, stronger effect = lower value
  normalized growth: 0.924
Locus YIL125W, strain kgd1, stronger effect = lower value
  normalized growth: 0.985
Locus YIR030C, strain dcg1, stronger effect = lower value
  normalized growth: 0.983
Locus YJL092W, strain hpr5, stronger effect = lower value
  normalized growth: 1.04
Locus YJL095W, strain BCK1 (second series), stronger effect = lower value
  normalized growth: 1.03
Locus YJL095W, strain BCK1, stronger effect = lower value
  normalized growth: 0.975 and 1.02
Locus YJL115W, strain asf1, stronger effect = lower value
  normalized growth: 1.05
Locus YJL129C, strain trk1, stronger effect = lower value
  normalized growth: 1.02
Locus YJL134W, strain LCB3, stronger effect = lower value
  normalized growth: 1.01
Locus YJL154C, strain vps35, stronger effect = lower value
  normalized growth: 1.04
Locus YJL164C, strain tpk1, stronger effect = lower value
  normalized growth: 1.01
Locus YJL166W, strain qcr8, stronger effect = lower value
  normalized growth: 1.04
Locus YJL168C, strain set2, stronger effect = lower value
  normalized growth: 0.985
Locus YJL187C, strain SWE1 (second series), stronger effect = lower value
  normalized growth: 0.987
Locus YJL187C, strain SWE1, stronger effect = lower value
  normalized growth: 1.02
Locus YJR043C, strain POL32, stronger effect = lower value
  normalized growth: 1.04
